Inconclusive results are not listed. Where a call stands in place of a potency, no number is given. Activity calls are given as the source filed them. Unless noted, calls follow the shape of the full dose curve.
Columns and labels:
[1] = target: Cytochrome P450 2C19 (Homo sapiens) (UniProt P33261); assay: qHTS Assay for Inhibitors and Substrates of Cytochrome P450 2C19 (AID 899; active = well fitted curve in the direction sought with a large enough effect; an effect the other way counts as inactive or inconclusive; also: potency is read from the fitted curve at half-maximal effect; nearly all actives have a fitted effect of over 60% in size)
Outline: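 Luminescent read-out of luciferin formed from Luciferin-H EGE (10uM, equal to KM). Enzyme 5nM in 50mM KPO4; compound added, 10 min at 37C, then NADPH regenerating system for 60 min at 37C. Full inhibition defined by 57uM ketoconazole.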

[2] = qHTS Assay for Lipid Storage Modulators (AID 1519); conditions: Drosophila S3 cells, BODIPY lipid droplet/cell ratio, laser cytometry, cells loaded with oleic acid
Outline: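 Cells seeded at 5,000 per well were treated with compounds over a concentration series and loaded with oleic acid (400 uM, as added). Lipid droplet fluorescence (488 nm excitation, 500-530 nm channel) was read by laser-scanning cytometry and normalized to 20 uM Triacsin C.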

[3] = qHTS profiling of the MIPE4 collection as inhibitors of Plasmodium falciparum (DD2) proliferation (AID 743345; call rule not given here); conditions: P. falciparum Dd2 in erythrocytes, SYBR Green DNA, 72 h; at 28.5 µM (top of the series) unless noted
Outline: (§1)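 Erythrocytes infected with P. falciparum (0.3% parasitemia, 2.5% hematocrit) incubated with compounds 72 h at 37 C, 5% CO2. Lysis with saponin/Triton buffer containing SYBR Green I, overnight at room temperature in the dark; DNA fluorescence (485/535 nm) normalised to 0.29 uM artemisinin and DMSO.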

[4] = qHTS profiling of the MIPE4 collection as inhibitors of Plasmodium falciparum (DD2) proliferation (Rep 2) (AID 743346; call rule not given here); conditions: P. falciparum Dd2 in erythrocytes, SYBR Green DNA, 72 h; at 28.5 µM (top of the series) unless noted
Outline: as §1

[5] = qHTS for Inhibitors of the Functional Ribonucleoprotein Complex (vRNP) of Lassa (LASV) Arenavirus: LASV Primary Screen - GLuc reporter signal (AID 1347082; calls by dose curve; tested in HEK293 reporter line; also: nearly all actives have a fitted effect of over 60% in size; also: potency is read from the fitted curve at half-maximal effect)
[6] = qHTS for Inhibitors of the Functional Ribonucleoprotein Complex (vRNP) of Lassa (LASV) Arenavirus: Viability assay - alamar blue signal for LASV Primary Screen (AID 1347083; calls by dose curve; tested in HEK293 reporter line; also: nearly all actives have a fitted effect of over 80% in size; also: potency is read from the fitted curve at half-maximal effect)
[7] = qHTS for Inhibitors of the Functional Ribonucleoprotein Complex (vRNP) of Lymphocytic Choriomeningitis Arenaviruses (LCMV): Viability assay - alamar blue signal for LCMV Primary Screen (AID 1347085; calls by dose curve; tested in HEK293 reporter line; also: nearly all actives have a fitted effect of over 80% in size; also: potency is read from the fitted curve at half-maximal effect)
[8] = target: Nucleoprotein (Lymphocytic choriomeningitis virus (strain Armstrong)) (UniProt P09992); assay: qHTS for Inhibitors of the Functional Ribonucleoprotein Complex (vRNP) of Lymphocytic Choriomeningitis Arenaviruses (LCMV): LCMV Primary Screen - GLuc reporter signal (AID 1347086); also: nearly all actives have a fitted effect of over 70% in size; also: potency is read from the fitted curve at half-maximal effect
[9] = Cytotoxicity counterscreen for inhibitors of SARS-CoV-2 cell entry (AID 1645845); also: nearly all actives have a fitted effect of over 50% in size
Outline: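 HEK293-ACE2 cells (Expi293F stably expressing human ACE2) seeded overnight, then compound for 1 h plus 48 h at 37C. Viability as ATP content by luminescence; normalized to wells with cells and media-only wells.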

[10] = Primary qHTS to identify inhibitors of SARS-CoV-2 cell entry (AID 1645846); conditions: activity change, negative = inhibition: at 57.1 µM (top of the series) unless noted; also: nearly all actives have a fitted effect of over 45% in size
Outline: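 Entry measured by luciferase signal 48 h after adding SARS-CoV-2-S pseudotyped MLV particles to HEK293-ACE2 cells preincubated 1 h with compounds. Normalisation: bald particles and spike particles.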

[11] = target: Cytochrome P450 3A4 (Homo sapiens) (UniProt P08684); assay: qHTS Assay for Inhibitors and Substrates of Cytochrome P450 3A4 (AID 884; active = well fitted curve in the direction sought with a large enough effect; an effect the other way counts as inactive or inconclusive; also: nearly all actives have a fitted effect of over 50% in size)
Outline: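 20 nM human CYP3A4 with 25 uM Luciferin-PPXE (at KM) in 200 mM KPO4, preincubated 10 min with compound; NADPH regeneration started a 60 min RT reaction. Luciferin detected by luminescence, normalized to 57 uM ketoconazole as full inhibition.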

[12] = target: Ubiquitin carboxyl-terminal hydrolase 1 (Homo sapiens) (UniProt O94782); assay: Inhibitors of USP1/UAF1: Pilot qHTS (AID 504865; active = well fitted curve in the direction sought with a large enough effect; an effect the other way counts as inactive or inconclusive;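 also: rhodamine fluorescence freed from ubiquitin-rhodamine substrate followed over time; top concentration of the series differs between compounds; nearly all actives have a fitted effect of over 35% in size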)
Outline: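 Deubiquitinase activity followed as kinetic rhodamine fluorescence release from 150 nM Ub-Rho. 1 nM USP1/UAF1 with compound, after 15 min room-temperature preincubation, in HEPES pH 7.8 buffer containing TCEP, EDTA, BSA and Tween-20.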

[13] = target: DNA dC->dU-editing enzyme APOBEC-3G (Homo sapiens) (UniProt Q9HC16); assay: qHTS for inhibitors of Vif-A3G interactions: Validation (AID 588379; active = well fitted curve in the direction sought with a large enough effect; an effect the other way counts as inactive or inconclusive)
Outline: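 HeLa cells stably expressing Vif and A3G-eYFP, 700 cells/well, incubated overnight at 37 deg C, then exposed to compound overnight at 37 deg C. Inhibition of Vif-mediated degradation read as increased yellow fluorescence (Ex 488/Em 500-530) by laser-scanning cytometry.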

[14] = target: Cytochrome P450 3A4 (Homo sapiens) (UniProt P08684); assay: qHTS Assay for Activators of Cytochrome P450 3A4 (AID 885; active = well fitted curve in the direction sought with a large enough effect; an effect the other way counts as inactive or inconclusive; also: nearly all actives have a fitted effect of over 65% in size)
Outline: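 Quantitative HTS format: compounds preincubated with 20nM human CYP3A4 and Luciferin-PPXE substrate at KM, reaction started by NADPH regeneration, stopped after 60 min, luciferase luminescence read 20 min later.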

[15] = Confirmation and Secondary Assay for Modulators of Hemoglobin Beta Chain Splicing at IVS2 654 locus (AID 910; active = well fitted curve in the direction sought with a large enough effect; an effect the other way counts as inactive or inconclusive;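 also: HeLa cells stably carrying EGFP split by mutant beta-globin IVS2-654 intron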)
Outline: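 HeLa cells stably expressing EGFP interrupted by β-globin IVS2-654 intron, seeded overnight in Opti-MEM/2% FCS, then treated 2 days at 37 °C. Restored splicing read as total peak GFP intensity per well by laser scanning cytometry (488 nm excitation, 500–520 nm emission); 500 nM antisense PNA as control.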

[16] = Confirmation and Secondary Assay for Modulators of Hemoglobin Beta Chain Splicing at IVS2 705 locus (AID 930; active = well fitted curve in the direction sought with a large enough effect; an effect the other way counts as inactive or inconclusive;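 also: HeLa cells stably expressing the EGFP-705 splicing reporter; GFP fluorescence per well restored by corrected splicing of the IVS2-705 intron in EGFP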)
Outline: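 HeLa EGFP-705 reporter; 500 cells/well, o/n 37C 5% CO2; cpd 2 d; 488 ex/500-520 em laser scan; total peak GFP intensity/well. Ref: 500 nM […] antisense PNA.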

[17] = Confirmatory qHTS to identify inhibitors of SARS-CoV-2 cell entry (AID 1645844); also: potency is read from the fitted curve at half-maximal effect; nearly all actives have a fitted effect of over 45% in size
Outline: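 HEK293-ACE2 cells were pretreated 1 h with compound, then infected with MLV-based pseudoparticles bearing C-terminally truncated Wuhan-Hu-1 spike for 48 h at 37C; luciferase luminescence normalized to spike PP and bald PP wells.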

[18] = VSVG counterscreen qHTS to identify inhibitors of SARS-CoV-2 cell entry (AID 1645847); also: potency is read from the fitted curve at half-maximal effect; nearly all actives have a fitted effect of over 65% in size
Outline: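 Luminescence read after 48 h infection at 37 C with VSV-G-pseudotyped MLV particles, following 1 h compound exposure of Expi293F cells stably expressing human ACE2; scaled between bald particle and VSV-G particle wells.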

[19] = qHTS profiling of the MIPE4 collection as inhibitors of Plasmodium falciparum (3D7) proliferation (AID 743344; call rule not given here); conditions: P. falciparum 3D7 in erythrocytes, SYBR Green DNA fluorescence, 72 h; at 28.5 µM (top of the series) unless noted
Outline: as §1

[20] = measured here: cell count channel max response
[21] = measured here: lipid channel max response

Chain of Nucleoprotein (Lymphocytic choriomeningitis virus (strain Armstrong)) (P09992 whole entry, looked up): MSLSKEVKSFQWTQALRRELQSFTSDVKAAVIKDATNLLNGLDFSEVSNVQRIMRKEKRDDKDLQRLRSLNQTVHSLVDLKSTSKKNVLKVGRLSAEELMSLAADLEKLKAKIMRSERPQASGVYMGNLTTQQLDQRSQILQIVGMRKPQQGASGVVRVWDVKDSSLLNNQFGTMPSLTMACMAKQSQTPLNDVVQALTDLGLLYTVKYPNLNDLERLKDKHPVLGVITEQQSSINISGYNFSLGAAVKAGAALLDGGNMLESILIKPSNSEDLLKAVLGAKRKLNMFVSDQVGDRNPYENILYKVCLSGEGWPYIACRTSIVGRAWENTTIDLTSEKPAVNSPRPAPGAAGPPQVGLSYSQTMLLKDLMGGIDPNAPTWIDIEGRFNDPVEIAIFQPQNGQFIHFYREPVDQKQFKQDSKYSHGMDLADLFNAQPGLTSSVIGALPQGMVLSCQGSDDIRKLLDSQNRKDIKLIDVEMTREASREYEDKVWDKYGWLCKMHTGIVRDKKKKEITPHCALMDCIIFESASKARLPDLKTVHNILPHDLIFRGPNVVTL
Chain of Ubiquitin carboxyl-terminal hydrolase 1 (Homo sapiens) (O94782 whole entry, looked up): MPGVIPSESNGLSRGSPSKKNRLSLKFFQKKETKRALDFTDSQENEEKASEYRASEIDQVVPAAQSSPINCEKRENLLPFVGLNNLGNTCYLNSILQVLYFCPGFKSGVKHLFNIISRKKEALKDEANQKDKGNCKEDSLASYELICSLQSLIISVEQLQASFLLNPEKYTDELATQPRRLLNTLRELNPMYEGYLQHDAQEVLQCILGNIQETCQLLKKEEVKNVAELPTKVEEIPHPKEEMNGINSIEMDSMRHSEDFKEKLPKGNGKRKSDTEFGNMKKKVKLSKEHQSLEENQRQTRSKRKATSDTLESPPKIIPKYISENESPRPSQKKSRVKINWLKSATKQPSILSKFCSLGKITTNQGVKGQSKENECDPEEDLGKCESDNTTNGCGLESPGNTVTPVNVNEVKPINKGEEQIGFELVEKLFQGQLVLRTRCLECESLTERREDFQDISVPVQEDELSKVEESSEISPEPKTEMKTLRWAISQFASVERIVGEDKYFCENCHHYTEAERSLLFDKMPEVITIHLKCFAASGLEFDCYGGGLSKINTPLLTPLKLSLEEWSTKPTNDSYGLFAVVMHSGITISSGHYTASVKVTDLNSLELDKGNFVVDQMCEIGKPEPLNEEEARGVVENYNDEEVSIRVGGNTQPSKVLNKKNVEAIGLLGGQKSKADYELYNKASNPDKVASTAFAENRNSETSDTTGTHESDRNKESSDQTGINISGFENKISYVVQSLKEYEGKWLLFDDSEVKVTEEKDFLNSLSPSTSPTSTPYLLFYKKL
Chain of Cytochrome P450 3A4 (Homo sapiens) (P08684 whole entry, looked up): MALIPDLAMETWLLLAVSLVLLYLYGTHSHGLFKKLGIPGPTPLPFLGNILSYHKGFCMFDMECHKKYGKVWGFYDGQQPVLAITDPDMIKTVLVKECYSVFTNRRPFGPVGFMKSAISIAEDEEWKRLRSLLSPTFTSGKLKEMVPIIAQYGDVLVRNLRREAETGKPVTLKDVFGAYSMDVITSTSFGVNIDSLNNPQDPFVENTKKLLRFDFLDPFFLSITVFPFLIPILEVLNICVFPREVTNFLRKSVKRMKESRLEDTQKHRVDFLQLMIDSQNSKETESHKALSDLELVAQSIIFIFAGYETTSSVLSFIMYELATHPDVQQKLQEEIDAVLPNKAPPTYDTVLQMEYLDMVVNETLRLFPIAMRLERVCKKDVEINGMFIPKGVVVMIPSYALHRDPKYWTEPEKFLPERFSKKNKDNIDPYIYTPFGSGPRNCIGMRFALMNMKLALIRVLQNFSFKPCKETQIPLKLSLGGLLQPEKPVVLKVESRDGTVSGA
Chain of DNA dC->dU-editing enzyme APOBEC-3G (Homo sapiens) (Q9HC16 whole entry, looked up): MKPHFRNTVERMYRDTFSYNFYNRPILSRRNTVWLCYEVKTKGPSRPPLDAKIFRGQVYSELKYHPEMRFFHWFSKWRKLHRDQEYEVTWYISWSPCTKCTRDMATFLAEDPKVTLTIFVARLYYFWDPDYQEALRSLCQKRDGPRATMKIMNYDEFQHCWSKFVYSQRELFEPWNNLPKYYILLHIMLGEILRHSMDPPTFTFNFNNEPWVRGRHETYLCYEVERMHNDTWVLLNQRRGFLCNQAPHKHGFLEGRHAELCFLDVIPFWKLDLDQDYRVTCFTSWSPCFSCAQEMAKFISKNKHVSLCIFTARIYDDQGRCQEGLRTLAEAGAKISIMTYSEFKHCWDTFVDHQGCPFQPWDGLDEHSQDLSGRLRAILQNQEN
Chain of Cytochrome P450 2C19 (Homo sapiens) (P33261 whole entry, looked up): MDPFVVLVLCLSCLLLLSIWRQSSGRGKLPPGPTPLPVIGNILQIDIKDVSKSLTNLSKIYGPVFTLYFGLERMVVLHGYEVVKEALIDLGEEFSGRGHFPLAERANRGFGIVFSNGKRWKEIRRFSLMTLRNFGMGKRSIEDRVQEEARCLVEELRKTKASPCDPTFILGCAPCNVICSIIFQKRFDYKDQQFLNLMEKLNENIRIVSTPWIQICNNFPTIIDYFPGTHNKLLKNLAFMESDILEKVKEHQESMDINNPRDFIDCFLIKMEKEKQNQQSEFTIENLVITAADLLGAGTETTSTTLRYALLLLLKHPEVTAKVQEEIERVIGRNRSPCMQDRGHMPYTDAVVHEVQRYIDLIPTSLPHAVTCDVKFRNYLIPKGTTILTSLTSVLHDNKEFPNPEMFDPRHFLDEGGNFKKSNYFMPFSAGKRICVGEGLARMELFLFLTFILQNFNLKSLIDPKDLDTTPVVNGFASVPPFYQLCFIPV

## O=C1C[C@@H](c2ccc(O)cc2)Oc2cc(O)cc(O)c21
[1]
  Potency: 7.94 µM (active)
[2]; at 25.7 µM (top of the series)
  activity change, negative = inhibition: 0.577% (inactive)
[2]; [20]
  max response: -18.3%
[2]; [21]
  max response: -14.1%
[3]
  parasite growth remaining, % of DMSO control (lower = more inhibition): 72.2%
[4]
  parasite growth, % of control (lower = inhibition): 56.8%
[5]
  Potency: inactive
[6]
  Potency: inactive
[7]
  Potency: inactive
[8]
  Potency: inactive
[9]
  Potency: inactive
[10]
  Potency: inactive

## C/C=C1/CN2CC[C@]34C(=C(C=O)[C@H]1C[C@@H]23)Nc1ccccc14
[11]
  Potency: inactive
[2]; at 57.5 µM (top of the series)
  activity change, negative = inhibition: -2.11% (inactive)
[2]; [20]
  max response: 7.61%
[2]; [21]
  max response: 5.28%
[12]
  Potency: inactive
[13]
  Potency: inactive
[5]
  Potency: inactive
[6]
  Potency: inactive
[7]
  Potency: inactive
[8]
  Potency: inactive

## C=CCSSCC=C
[14]
  Potency: inactive
[15]
  Potency: inactive
[16]
  outcome: inactive
[2]; at 57.5 µM (top of the series)
  activity change, negative = inhibition: 11.8% (inactive)
[2]; [20]
  max response: 5.28%
[2]; [21]
  max response: 18.2%
[12]
  Potency: inactive
[5]
  Potency: inactive
[6]
  Potency: inactive
[7]
  Potency: inactive
[8]
  Potency: inactive

## CO[C@@H]1C(N(C)C(=O)c2ccccc2)C[C@H]2O[C@]1(C)n1c3ccccc3c3c4c(c5c6ccccc6n2c5c31)C(=O)NC4=O (stereo partly drawn)
[5]
  Potency: inactive
[6]
  Potency: 12.2 µM (active)
[7]
  Potency: inactive
[8]
  Potency: inactive
[17]
  Potency: 21.5 µM (active)
[9]
  Potency: inactive
[10]
  activity change, negative = inhibition: -47%
[18]
  Potency: 27.1 µM (active)

## CC1CCC(C(=O)N(c2cc(C#CC(C)(C)C)sc2C(=O)O)C2CCC(O)CC2)CC1 (stereo not drawn)
[5]
  Potency: inactive
[6]
  Potency: inactive
[7]
  Potency: inactive
[8]
  Potency: inactive
[9]
  Potency: inactive

## CN1C(=O)C[C@H](C(=O)N[C@@H](Cc2cnc[nH]2)C(=O)N2CCC[C@@H]2C(N)=O)NC1=O
[19]
  parasite growth, % of DMSO control: 86%
[4]
  parasite growth, % of control (lower = inhibition): 70.2%
[5]
  Potency: inactive
[6]
  Potency: inactive
[7]
  Potency: inactive
[8]
  Potency: inactive
[17]
  Potency: 19.2 µM (active)
[9]
  Potency: inactive
[18]
  Potency: 0.961 µM (active)

## CS(=O)(=O)N(Cc1ccco1)CC(O)Cn1c2ccccc2c2ccccc21 (stereo not drawn)
[5]
  Potency: inactive
[6]
  Potency: inactive
[7]
  Potency: inactive
[8]
  Potency: inactive
[17]
  Potency: 6.81 µM (active)
[9]
  Potency: inactive
[10]
  activity change, negative = inhibition: -37.4%
[18]
  Potency: 0.429 µM (active)

## NC(=O)c1ccc2[nH]ccc2c1
[5]
  Potency: inactive
[6]
  Potency: inactive
[7]
  Potency: inactive
[8]
  Potency: inactive
[9]
  Potency: inactive
[10]
  activity change, negative = inhibition: -19.6%

## CNC(=O)c1ccc2cc(C3(O)CCn4cncc43)ccc2c1 (stereo not drawn)
[5]
  Potency: inactive
[6]
  Potency: inactive
[7]
  Potency: inactive
[8]
  Potency: inactive
[9]
  Potency: inactive
[10]
  activity change, negative = inhibition: -19.9%

## Cc1coc2c1C(=O)C(=O)c1c-2ccc2c1CCCC2(C)C
[5]
  Potency: inactive
[6]
  Potency: inactive
[7]
  Potency: inactive
[8]
  Potency: inactive
[9]
  Potency: inactive
[10]
  activity change, negative = inhibition: -20%

## C=C1c2cccc(O)c2C(O)=C2C(=O)[C@@]3(O)C(O)=C(C(N)=O)C(=O)[C@@H](N(C)C)[C@@H]3[C@@H](O)[C@H]12
[5]
  Potency: inactive
[6]
  Potency: inactive
[7]
  Potency: inactive
[8]
  Potency: inactive
[9]
  Potency: inactive
[10]
  activity change, negative = inhibition: -17.4%

## CCCCCCCCCCCC(CC1OC(=O)C1CCCCCC)OC(=O)C(CC(C)C)NC=O (stereo not drawn)
[5]
  Potency: inactive
[6]
  Potency: inactive
[7]
  Potency: inactive
[8]
  Potency: inactive
[9]
  Potency: inactive
[10]
  activity change, negative = inhibition: 0.438%

## COc1ccc(S(=O)(=O)Nc2cc(-c3c(O)ccc4ccccc34)c(O)c3ccccc23)cc1
[5]
  Potency: inactive
[6]
  Potency: inactive
[7]
  Potency: inactive
[8]
  Potency: inactive
[9]
  Potency: inactive

## CC[C@@]1([C@@H]2O[C@@H]([C@H]3O[C@@](O)(CO)[C@H](C)C[C@H]3C)C[C@H]2C)CC[C@H]([C@]2(C)CC[C@]3(C[C@H](O)[C@@H](C)[C@@H]([C@@H](C)[C@@H](OC)[C@H](C)C(=O)O)O3)O2)O1
[5]
  Potency: 0.376 µM (active)
[6]
  Potency: 3.35 µM (active)
[7]
  Potency: 4.21 µM (active)
[8]
  Potency: 1.06 µM (active)
[9]
  Potency: inactive

Source: PubChem BioAssay (NCATS)
